Laboratory results as given in PubChem BioAssay AID977622 (Broad Institute, 2014).
The whole screen tested about 1,900 compounds, of which fewer than 10 were called active. About 39% were inconclusive and are not listed.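 How the source made its calls: active means Green signal of the normal strain falls at least twice as much as red signal of the resistant mutant, with overall culture growth loss under a set limit; inconclusive means no clear call, values can overlap the other calls; inactive means the rest.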 The list is a sample of the results.

Columns and labels:
[1] = growth inhibition of wild-type GFP E. coli, dose response, h38 mutant RFP, cherry-pick (AID 977622); conditions: activity change: E. coli mixed culture, total growth OD600 at 50 uM, at 50 µM
[2] = system: E. coli h38 humanized mutant ribosome RFP fluorescence, mixed culture, 24 h; assay: as above; conditions: h38 mutant RFP at 50 uM; at 50 µM

Row | Compound | activity change [1] | outcome [1] | activity change [2]
1 | Cc1ccccc1CSCC(=O)Nc1ccccc1F | 0.464% | inactive | -14.9%
2 | Cc1ccc(-n2nnnc2SCC(=O)NC2CCCc3ccccc32)cc1 (stereo unspecified) |  | inactive | 6.43%
3 | Cc1ccc(C(=O)Nc2cccc3[nH]c(C(F)(F)F)nc23)cc1 | -24.3% | inactive | -27.5%
4 | CS(=O)(=O)Nc1ccccc1C(=O)NCCSc1ccccc1 |  | inactive | -11.5%
5 | O=C(C[n+]1ccn(-c2ccccc2)c1)c1ccc([N+](=O)[O-])cc1 | -2.75% | inactive | -5.23%
6 | CCOC(=O)c1cnc2ccccc2c1NCc1ccco1 | -29.3% | inactive | -3.48%
7 | NC(=O)C1CCN(c2cc(Cl)ccc2[N+](=O)[O-])CC1 | -7.61% | inactive | -0.291%
8 | COCCn1c(SCc2nc3ccccc3s2)nc2ccccc21 | 15.3% | inactive | 9.77%
9 | CC(=O)c1cccc(NC(=O)COC(=O)CCC(=O)c2ccc(F)cc2)c1 | -8.28% | inactive | 14.5%
10 | OCCC1CN(Cc2cnc(-c3ccc(Cl)cc3)nc2)CCN1C1CCCCC1 (stereo unspecified) | -4.88% | inactive | 
11 | CN1c2ccccc2-c2nc3ccccc3n2C1c1ccncc1 (stereo unspecified) | -2.28% | inactive | -4.12%
12 | C=C1c2cc3c(cc2NC(=S)N1Cc1ccccc1)OCO3 | -19.2% | inactive | -23.6%
13 | CC(=O)c1cccc(NC(=O)C2CCCN(S(C)(=O)=O)C2)c1 (stereo unspecified) | 4.2% | inactive | 
14 | CC(C)CC#Cc1ccc([C@@H]2[C@@H](CO)N3C(=O)CN(C(=O)Cc4ccccc4)C[C@@H]23)cc1 | 9.26% | inactive | 19.9%
15 | OC(COc1ccc(Cl)cc1)CN1CCN(c2ccccn2)CC1 (stereo unspecified) | -8.02% | inactive | 
16 | CN(CC(=O)Nc1cccc(F)c1)C(=O)Cn1c(=O)oc2ccccc21 | 2.16% | inactive | 60%
17 | CCN(CC)S(=O)(=O)c1ccc(O)c(C(=O)OCC(=O)NC23CC4CC(CC(C4)C2)C3)c1 | -19.8% | inactive | 
18 | CC1(CCC(=O)N2CCCC(N3CCN(c4ccc(F)cc4)CC3)C2)CC1 (stereo unspecified) | -2.02% | inactive | 22.3%
19 | CCc1ccc(NC(=O)CCc2c(C)nn(-c3ccc(N4CCCCC4)nn3)c2C)cc1 | -4.17% | inactive | -12.8%
20 | COc1cccc(C(=O)c2c[nH]c(C(=O)NCc3cccnc3)c2)c1 | -3.41% | inactive | 13.5%
21 | COc1ccc(NS(=O)(=O)c2cc(NC(=O)CNC(=O)c3cccc(OC)c3)ccc2C)cc1 | -27.6% | inactive | -12.3%
22 | O=C(Nc1ccc(Cl)cn1)c1ccc([N+](=O)[O-])o1 | -3.86% | inactive | 54.7%
23 | COc1cccc(CC(=O)OC(C)C(=O)NCc2ccc3c(c2)OCO3)c1 (stereo unspecified) | -31% | inactive | 6.13%
24 | O=S(=O)(Cc1ccccc1)N1CCCCN2[C@@H](CO)[C@H](c3ccc(C#Cc4ccccc4)cc3)[C@@H]2C1 | 2.15% | inactive | 11.8%
25 | Nc1[nH]c(C(=O)c2ccccc2)c(-c2ccc(Cl)cc2)c1C(=O)NCCc1c[nH]c2ccccc12 | -15.2% | inactive | 2%
26 | Cc1ccccc1-n1c([C@@H]2C[C@H]2c2ccccc2)n[nH]c1=S | -23.8% | inactive | 
